# Compound activity deposited in PubChem by National Center for Advancing Translational Sciences (NCATS).
# Hits are enriched below; roughly 5.8% of the tested compounds scored in any of these assays.
# SW480 rerep: induces DNA re-replication in SW480 colon adenocarcinoma cells. SW480 DNA re-replication, Hoechst DNA content imaging, 48 h. Potency, µM (highest dose often 46.1 µM), for inactives: at the highest dose re-replication activation, hits mostly activators. actives 1.8% (n = 340,000). AID 624297; further: % of control where 0% means no effect; nearly all actives have a fitted effect of over 55% in size
#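 SW480 cells exposed to compounds for 48 hr at 37 C, 5% CO2, then Hoechst-stained 40 min. Nuclear DNA content imaged by fluorescence scanning (405 nm excitation, 500-530 nm emission); re-replication scored as increased high-intensity nuclei.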
# 12-LOX inh: blocks human arachidonate 12S-lipoxygenase; AID 1671190; P18054; Potency, µM (highest dose often 108 µM), for inactives: at the highest dose activity change, negative = inhibition, most hits filed as inhibitors; purified 12hLO, xylenol orange hydroperoxide absorbance; actives 1.1% (n = 580,000); further: on the % scale 0 is the no-effect control and ±100 the full control effect
# Target sequence (P18054 whole entry, looked up): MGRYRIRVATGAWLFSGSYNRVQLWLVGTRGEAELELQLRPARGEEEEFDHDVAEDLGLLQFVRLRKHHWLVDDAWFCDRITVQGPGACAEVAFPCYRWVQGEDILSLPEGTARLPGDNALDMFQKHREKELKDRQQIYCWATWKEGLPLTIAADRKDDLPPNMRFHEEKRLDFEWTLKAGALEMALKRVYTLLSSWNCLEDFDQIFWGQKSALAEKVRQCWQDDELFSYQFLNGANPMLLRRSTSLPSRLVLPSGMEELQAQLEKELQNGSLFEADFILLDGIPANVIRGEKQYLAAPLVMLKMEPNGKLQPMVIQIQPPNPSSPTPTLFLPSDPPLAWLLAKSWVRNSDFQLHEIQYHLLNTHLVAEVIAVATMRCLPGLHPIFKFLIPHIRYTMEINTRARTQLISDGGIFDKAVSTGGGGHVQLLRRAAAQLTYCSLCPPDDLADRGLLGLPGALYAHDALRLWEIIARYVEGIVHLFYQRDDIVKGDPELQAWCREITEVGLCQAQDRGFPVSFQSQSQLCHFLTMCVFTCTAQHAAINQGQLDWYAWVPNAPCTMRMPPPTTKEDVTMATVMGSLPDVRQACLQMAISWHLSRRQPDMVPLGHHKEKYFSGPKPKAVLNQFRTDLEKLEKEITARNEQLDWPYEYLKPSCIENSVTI
#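 Hydroperoxide product was detected by ferrous iron/xylenol orange as the 573 to 405 nm absorbance ratio. Arachidonic acid at 40 uM (final) was turned over for 30 min at room temperature by 150 nM human 12hLO, pH 7.0 Hepes buffer, after 15 min compound preincubation.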
# MCF10A rereplic: induces DNA re-replication in MCF 10a normal breast cells. MCF 10A DNA re-replication, Hoechst nuclear intensity, 48 h. Potency, µM (top dose mostly 46.1 µM), inactives show at the top dose activity, positive = re-replication, hits mostly activators. actives 2.9% (n = 350,000); further: % of control where 0% means no effect; nearly all actives have a fitted effect of over 50% in size
# PINK1 modulator: PINK1 expression modulation; PINK1 immunofluorescence, high-content cytometry, 24 h; Potency, µM (highest dose often 76.6 µM), for the others: top-dose activation (PINK1 increase), usual class: activators; actives 0.2% (n = 410,000); AID 624263; active means well fitted activation curve with a large enough effect; inconclusive means small, poorly fitted or top-dose-only effect; cell line not stated here; further: % of control where 0% means no effect; nearly all actives have a fitted effect of over 65% in size
#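 Cells are seeded, rested 12 hours, then given compound at five concentrations or DMSO for 24 hours. After fixation, blocking and antibody staining, PINK1 amount and mitochondrial localization are scored; CCCP serves as control.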
# KB-V1 cytotox: KB-V1 MDR subline cytotoxicity; KB-V1 MDR cells viability, CellTiter-Glo, 72 h; Potency, µM (doses to about 46.1 µM), actives largely listed as cytotoxic; actives 3.4% (n = 400,000); AID 1347076; further: on the % scale 0 is the no-effect control and ±100 the full control effect; nearly all actives have a fitted effect of over 60% in size
#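 qHTS viability screen in drug-selected KB-V1 MDR cells: 72 h compound treatment at 37 degrees C, ATP luminescence end point.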
# KB-3-1 cytotox: kills parental KB-3-1 adenocarcinoma cells; Potency, µM (highest dose often 46.1 µM), hits mostly cytotoxic; AID 1347075; KB-3-1 viability, CellTiter-Glo ATP luminescence, 72 h; actives 1.4% (n = 400,000); further: on the % scale 0 is the no-effect control and ±100 the full control effect; nearly all actives have a fitted effect of over 60% in size
#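 Here the drug-naive KB-3-1 line serves as comparator for MDR sub-line selectivity; cells received compound titrations, 72 h at 37 °C, then CellTiter-Glo readout.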
# An asterisk follows results filed as active; i = inactive; ? = inconclusive; . = no result given; [ ] = remark or other dose. Unless noted, the call rests on the fitted dose curve; in most records, active means well fitted curve in the direction sought with a large enough effect; inconclusive means small, poorly fitted or top-dose-only effect, or another doubt; inactive means no such curve, though single readings can be large; an effect the other way counts as inactive or inconclusive. Potency means the concentration at half of the fitted maximal effect.
SMILES,SW480 rerep,12-LOX inh,MCF10A rereplic,PINK1 modulator,KB-V1 cytotox,KB-3-1 cytotox
Cn1c(=O)c2c(ncn2CC(=O)Nc2ccccc2C(=O)NC2CCCCC2)n(C)c1=O,.,-9.3%,.,.,.,.
CC(=O)c1c(O)c(C)c(O)c2c1OC1=CC(=O)C(C(C)=O)C(=O)C12C (stereo unspecified),.,.,.,0.3%,.,.
COc1cc(NC(=O)COc2ccc(F)cc2)nc(OC)n1,20.6µM*,8.4%[57.4 µM],?,.,i,i
Cc1cccc(C)c1NC(=O)CCN1C(=O)C2C3CCC(C3)C2C1=O (stereo unspecified),-12.5%,0.0%,0.2%,-1.2%,i,i
CC1CCCN(C(=O)CCc2c[nH]c3ccccc23)C1 (stereo unspecified),.,8.4%,.,.,.,.
Cc1cccc2cc(/C=N/NC(=O)CN3CCOCC3)c(Cl)nc12,-4.8%,1.9%,-0.6%,3.9%,18.4µM*,i
COc1cccc(NC(=O)COC(=O)c2ccccc2C(=O)N(C)c2ccccc2)c1,-1.9%,5.0%,5.6%,-0.1%,23.1µM*,i
O=C(CCl)Nc1cccc(-c2cnc3ccccc3n2)c1,11.6µM*,-21.1%,?,-1.2%,13µM*,10.3µM*
CC(=O)c1c(C)[nH]c(C(=O)Cn2cnc3c2c(=O)n(C)c(=O)n3C)c1C,.,-4.1%,.,.,.,.
O=C(c1ccc2cc[nH]c2c1)N1CCC(C(=O)N2CCCCC2)CC1,.,-11.0%,.,.,.,.
C[S+](=O)([O-])c1cccc(-c2nccc3c(=O)cc(N4CCOCC4)oc23)c1,.,56.2µM*,.,.,.,.
COc1ccc(CNC(=O)c2noc3c2CCCCC3)cc1,-23.3%,19.0%,5.7%,-2.5%[38.3 µM],i,i
COc1cccc(CN2C(=O)c3ccccc3S2(=O)=O)c1,1.0%,28.5%,6.2%,2.7%,i,i
Cc1ccc(C)c(NC(=O)CN(C)C(=O)c2ccc(-c3cccc(C(F)(F)F)c3)o2)c1,-3.3%,-5.0%,19.7%,5.8%,18.4µM*,i
CC(C)=CCC/C(C)=C/COC=O,.,-3.8%[176 µM],.,.,.,.
C=CCn1c(SCC(=O)NC2CC2)nnc1-c1cccc(OC)c1,-4.3%,-11.5%,1.2%,-1.1%,i,i
Cc1nc(NC(=O)c2ccco2)sc1C(=O)Nc1ccc(Br)cc1,1.3%,.,23.1µM*,0.2%[38.3 µM],i,?
COc1ccc(-c2nc(C#N)c(NCC(c3cccs3)N(C)C)o2)cc1 (stereo unspecified),.,-12.6%,.,.,.,.
C=CCN(c1ccccc1OC)S(=O)(=O)c1cccc(C(=O)OCC(=O)c2c[nH]c3ccccc23)c1,?,-30.1%,-40.9%,6.0%,11.6µM*,?
C#CCn1c(=NC(=O)c2ccc(S(=O)(=O)N3CCc4ccccc4C3)cc2)sc2cc(S(N)(=O)=O)ccc21,?,.,4.11µM*,-2.0%,?,?
c1coc(CNc2c3c(nc4ccccc24)CCC3)c1,?,0.1%,18.4µM*,-1.4%,?,?
C=CCn1c(SCC(=O)Nc2cccnc2Cl)nnc1-c1ccc(Cl)cc1,-1.3%,10.6%,0.8%,-1.7%,5.17µM*,i
Cc1ccc(CNc2ncnc3c2cnn3-c2ccc(C)cc2C)cc1,.,?,.,2.2%,i,i
Cc1ccc2[nH]c(C(=O)NCCc3ccccc3)cc2c1,.,-4.5%,.,.,.,.
CN(C)S(=O)(=O)c1cccc(NC(=S)N/N=C/c2ccc(O)c(O)c2O)c1,0.9%,?,-2.5%,-0.4%,i,i
SMILES,SW480 rerep,12-LOX inh,MCF10A rereplic,PINK1 modulator,KB-V1 cytotox,KB-3-1 cytotox
Cc1ccc(OCC(=O)NC(=S)Nc2cccc(NC(=O)c3ccccc3)c2)cc1,2.4%,-0.5%,14.6µM*,?,i,i
Cc1cc(-c2nc3ccccc3s2)ccc1N,?,-10.0%,20.6µM*,4.3%,18.4µM*,?
Cc1cccc(C(=O)OCC(=O)c2c(C)[nH]c3ccccc23)c1O,-19.3%,-3.9%,9.6%,3.8%,i,i
CN(C)S(=O)(=O)N(CC(=O)Nc1ccc(F)c(F)c1)c1ccccc1,-9.3%,-23.4%,2.6%,6.1%[38.3 µM],20.6µM*,i
COc1ccc(S(=O)(=O)N2CCCCCC2)cc1C(=O)Nc1ccc(C)cn1,-78.6%,-12.3%,-11.8%,2.3%,i,i
c1ccc2[nH]c(CSc3ncnc4c3oc3ccccc34)nc2c1,5.7%,20.6%,?,0.6%[38.3 µM],4.61µM*,?
CCO/N=C/c1ccc(OC)c(Oc2nc(OC)cc(OC)n2)c1,-1.0%,-7.0%,?,4.4%,i,i
Cc1ccc(-c2nc(CSc3nnc(NCc4ccccc4)s3)co2)cc1,.,9.9%,.,.,.,.
OCC1(CNCc2cccnc2)C[C@@H](O)[C@@H](O)C1 (stereo partly specified),.,20µM*,.,.,.,.
CCCn1nc(C(=O)Nc2ccc(OCCN(CC)CC)cc2)c2ccccc2c1=O,.,56.2%,.,.,.,.
Cc1[nH]c2ccccc2c1/C=C/c1nc2ccccc2c(=O)[nH]1,16.4µM*,?,23.1µM*,-1.9%,?,?
CCCCNC(=O)c1ccc2c(c1)ncn2C1CCCCC1,-7.9%,4.0%,3.3%,1.6%,i,i
Nn1c(SCc2ncc(-c3ccccc3)o2)nnc1-c1ccccc1F,.,6.31µM*,.,.,.,.
CC(=O)c1ccc(Nc2nc(C(N)Cc3ccc(C(F)(F)F)cc3)cs2)cc1 (stereo unspecified),.,-16.4%,.,1.9%,11.6µM*,?
COc1ccc2cnn(CC(=O)N3CCN(c4ccccc4F)CC3)c(=O)c2c1OC,.,12.7%,.,.,.,.
CCC(=O)Nc1cccc(C(=O)/C=C/c2cc(Br)ccc2OC)c1,3.66µM*,0.0%,2.91µM*,-2.5%,18.4µM*,i
O=C(Nc1ccccc1Cl)C1CCCN(c2ncnc3c2nc2n3CCCCC2)C1 (stereo unspecified),9.4%,5.4%,?,2.1%,7.31µM*,i
Cc1ccc(Nc2cc(C)c3ccc(O)cc3n2)cc1C,?,?,23.1µM*,4.5%,i,?
C[n+]1cccc2ccc3c(c21)OC(N)=C(C#N)C3c1ccccc1 (stereo unspecified),2.4%,2.4%,-9.7%,7.8%,i,i
COc1ccc(NC(=O)c2sc3nc(C(F)(F)F)cc(C)c3c2N)cc1OC,.,-23.3%,.,39.8µM*,i,i
Cc1ccc2nc3c(cc(C(=O)NCC4CCCO4)c(=N)n3CCCOC(C)C)c(=O)n2c1 (stereo unspecified),?,-18.6%,?,-0.8%[38.3 µM],i,i
